This is an account of results in PubChem BioAssay AID686979 (National Center for Advancing Translational Sciences (NCATS), 2013).

The campaign covered roughly 420,000 compounds. About 50,000 (12%) were called active. Inconclusive results (about 26%) are left out. Shown is part of a subset that was picked to be rich in actives. Values without a mark were called inactive. Calls follow the shape of the dose curve; as a rule, active = well fitted inhibition curve with a large enough effect; inconclusive = small, poorly fitted or top-dose-only effect; inactive = flat fitted curve, though single readings scatter.
% is scaled to controls: 0 for no effect and ±100 for the full control effect; potency is read from the fitted curve at half-maximal effect.

The nature of the test: qHTS for Inhibitors of human tyrosyl-DNA phosphodiesterase 1 (TDP1): qHTS in cells in presence of CPT. Also: nearly all actives have a fitted effect of over 55% in size. The note with it: chicken DT40 Tdp1-/-;hTDP1 cells + 20 nM CPT, ATP luminescence, 48 h; series mostly up to 46.2 µM; activity change, negative = growth inhibition: at the top concentration. The procedure, abridged: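 Chicken DT40 Tdp1-/- cells complemented with human TDP1, 400 cells/well, exposed to compounds plus 20 nM camptothecin for at least 48 h at 37 C; viability read as ATP content by CellTiter-Glo luminescence.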
As for `CC(=O)Nc1ccc(-c2csc(NC(=O)Nc3ccccc3)n2)cc1`, the Potency was 3.66 µM (active).

`CC(C)CC(=O)NC(=S)Nc1cc(C(=O)O)ccc1Cl`: the “activity change, negative = growth inhibition” value is -1.14%.

`Nc1nnnn1/N=C/c1cc([N+](=O)[O-])ccc1O`: the “activity change, negative = growth inhibition” value was -1.04%.

On to `C=CC[C@@H](CC(=O)N[C@H](CO)Cc1ccccc1)C(=O)N[C@H](C)COC(=O)[C@@H](CC=C)Cc1ccc(F)cc1`, for which the Potency is 20.6 µM (active).

Take `CC1(C)O[C@H]2CC(=O)OCC23[C@H]2CC[C@@]4(C)[C@H](c5ccoc5)OC(=O)[C@H]5O[C@]54[C@]2(C)C(=O)C[C@@H]13` (some centres undefined): the Potency result was “inactive”.

With `COCCOC(=O)C1=C(C)NC(=O)NC1c1ccc(Cl)cc1` (centres undefined), the “activity change, negative = growth inhibition” value is -24.5%.

As to `O=C(Nc1ccc(S(=O)(=O)NCC2CCCO2)cc1)c1ccc(F)cc1` (centres undefined), the Potency is 14.6 µM (active).

On to `CC(Oc1ccccc1)C(=O)Nc1c2c(nn1-c1ccccc1)CS(=O)C2` (centres undefined), for which the “activity change, negative = growth inhibition” value was 4.72%.

Consider `COc1ccc(N2CCN(Cc3nnc(-c4ccccc4)o3)CC2)cc1`, for which the “activity change, negative = growth inhibition” value was -12.2%.

As to `COC(=O)Cc1ccc(Oc2ncc(C(F)(F)F)cc2Cl)cc1`, the “activity change, negative = growth inhibition” value was -15.1%.

Regarding `CC(=O)Cc1nsc(NC(=O)c2ccc(Cl)cc2Cl)n1`, the “activity change, negative = growth inhibition” value is 11.2%.

Regarding `CCOC(=O)c1c(-c2ccc(C)cc2)csc1/N=C(\C)C1=C(O)c2ccccc2C1=O`, the Potency was 23.1 µM (active).

For `C/C(=N/NC(=S)Nc1ccccc1)c1ccc2c(c1)OCO2`, the Potency is 0.82 µM (active).

For the compound `Cc1oc2cc(Br)c(O)c(Br)c2c1C(=O)c1ccccc1`, the “activity change, negative = growth inhibition” value was 10.4%.

With `NC(=O)C1CCN(C(=O)CC2C(=O)NCCN2Cc2cccc(Oc3ccccc3)c2)CC1` (centres undefined), the “activity change, negative = growth inhibition” value was 3.56%.

For `CCN1C[C@@H]2[C@@H]3C(=O)N(Cc4ccccc4)C(=O)[C@@H]3[C@](C)(C1=O)N2C(=O)c1ccc(C(C)(C)C)cc1`, the “activity change, negative = growth inhibition” value is -20.1%.

For the compound `CS(=O)(=O)c1ccc2nc(NC(=O)CN3CCCCCC3)sc2c1`, the “activity change, negative = growth inhibition” value is -8.7%.

In the case of `COc1ccc(N2CCN(C(C)=C3C(=O)c4ccccc4C3=O)CC2)cc1`, the “activity change, negative = growth inhibition” value was -17.9%.

Take `COc1ccc(N=Nc2ccc(O)c(P(=O)(c3ccccc3)c3ccccc3)c2)cc1`: the “activity change, negative = growth inhibition” value is -16.4%.

With `O=C(NC(=S)Nc1ccc(Cl)cc1Cl)C1CC1`, the Potency is 20.6 µM (active).

Turning to `COCCNC(=O)c1ccc(N2CCC3(CC2)OCCO3)c([N+](=O)[O-])c1`, the “activity change, negative = growth inhibition” value was -2.95%.

As to `CCC(=O)N1c2ccc(S(=O)(=O)CCC(=O)N3CCN(c4ccccc4)CC3)cc2CC1C` (centres undefined), the “activity change, negative = growth inhibition” value was -22.3%.

On to `CCN(C(=O)COC(=O)Cc1c(F)cccc1Cl)c1c(N)n(Cc2ccccc2)c(=O)[nH]c1=O`, for which the “activity change, negative = growth inhibition” value is 1.95%.

As for `Nc1nc(SCc2ccc([N+](=O)[O-])cc2)c2ncn(C3OC(CO)C(O)C3O)c2n1` (centres undefined), the “activity change, negative = growth inhibition” value was -29.6%.

As to `Cc1cc(C)c2c3c(sc2n1)C(c1ccccc1)C(C#N)=C(N)O3` (centres undefined), the “activity change, negative = growth inhibition” value was -20.3%.

Take `COc1ccc(CC(=O)N[C@@H]2c3cc(OC)c(OC)cc3C[C@H]2OCc2ccccc2)cc1`: the “activity change, negative = growth inhibition” value was -27%.

Regarding `O=C(CSc1ccccc1)Nc1cc(Cl)ccc1Oc1ccccc1`, the “activity change, negative = growth inhibition” value was -9.91%.

For the compound `CC(C)CNC(=O)C(=O)NCC(c1ccc2c(c1)OCO2)N1CCOCC1` (centres undefined), the “activity change, negative = growth inhibition” value was 3.18%.

Take `O=C(CN1CCN(C(=O)c2ccco2)CC1)Nc1ccc(Cl)c(C(F)(F)F)c1`: the Potency was 23.1 µM (active).

As to `O=C(Nc1cccc(C(=O)O)c1)/C(=C\c1ccccc1)NC(=O)c1ccc(Br)o1`, the “activity change, negative = growth inhibition” value is 3.2%.

For `COc1ccc(C2/C(=C(/O)c3ccc4c(c3)CC(C)O4)C(=O)C(=O)N2Cc2ccncc2)cc1` (centres undefined), the “activity change, negative = growth inhibition” value was 29.7%.

For `N#CCCN(C(=O)COC(=O)C1CCN(c2ccc(C(F)(F)F)cn2)CC1)c1ccc(F)cc1`, the “activity change, negative = growth inhibition” value was -17.8%.

Regarding `COc1cccc(/C=N\Nc2nncc(-c3ccccc3)n2)c1`, the “activity change, negative = growth inhibition” value is -0.484%.

For `CCOC(=O)c1cc2c(=O)n3ccccc3nc2n(CCCOC)c1=NC(=O)C(C)(C)Oc1ccc(Cl)cc1`, the “activity change, negative = growth inhibition” value was -18.4%.

Consider `Cc1c(C)n(Cc2ccc(Cl)cc2)c2ccc(C(=O)N3CCN(c4ccccc4F)CC3)cc12`, for which the Potency was 18.4 µM (active).

On to `CCCCN1CC(CO)Oc2cccc(F)c2S1(=O)=O` (centres undefined), for which the “activity change, negative = growth inhibition” value was -0.718%.

For the compound `CCc1ccc(NC(=O)N2CCc3ccccc3C2)cc1`, the “activity change, negative = growth inhibition” value is -21.3%.

With `Cn1c(=O)c(Sc2ccc(Cl)cc2)c(O)c2ccccc21`, the “activity change, negative = growth inhibition” value is 5.09%.

Regarding `CCCN(CC(=O)Nc1ccccc1C)C(=O)c1ccc2[nH]c3c(c2c1)CC(C)CC3` (centres undefined), the Potency was 20.6 µM (active).

For `CC(C)[C@H]1CC[C@@H](C)C[C@H]1O`, the “activity change, negative = growth inhibition” value was 31.4%.

In the case of `CN1CCC(OC(=O)COc2ccc(Cl)cc2Cl)CC1`, the “activity change, negative = growth inhibition” value was 2.57%.

On to `CN(C)CCCNC(=S)NCc1ccc(Cl)cc1`, for which the “activity change, negative = growth inhibition” value is -11.7%.

Turning to `CSc1nsc(SCC(=O)Nc2cc(C(=O)O)ccc2C)n1`, the “activity change, negative = growth inhibition” value is -9.95%.

As for `Cn1nnnc1SCC(=O)Nc1nc2ccccc2s1`, the “activity change, negative = growth inhibition” value was 8.1%.

With `CCCc1c(C)nc2scc(-c3ccc(Cl)cc3)n2c1=O`, the “activity change, negative = growth inhibition” value is -12.2%.

As for `Cc1cccc(NC(=O)CCn2c(=O)oc3ccccc32)c1`, the “activity change, negative = growth inhibition” value was 15.7%.

Turning to `CCOC(=O)C1=C(c2ccccc2)NC(=S)NC1c1ccc(Cl)cc1` (centres undefined), the “activity change, negative = growth inhibition” value is -21.5%.

For `CCN(CC)c1ccc(NC(=O)CN2CCN(CC(=O)Nc3ccc(Cl)cc3)CC2)cc1`, the Potency is 23.1 µM (active).

Take `O=C(COC(=O)c1ccccc1NC(=O)c1ccco1)Nc1ccc2c(c1)OC(F)(F)O2`: the “activity change, negative = growth inhibition” value is -10.2%.
